# In PubChem BioAssay (NCATS):
# Inconclusive results are not listed. Entries that show only a call come without a potency. Activity calls are given as the source filed them. Unless noted, the call rests on the fitted dose curve; in most records, active means well fitted curve in the direction sought with a large enough effect; inconclusive means small, poorly fitted or top-dose-only effect, or another doubt; inactive means no such curve, though single readings can be large; an effect the other way counts as inactive or inconclusive.
# Experiments:
# [1] = qHTS to identify inhibitors of the type 1 interferon - major histocompatibility complex class I in skeletal muscle: primary screen against the NCATS Pharmaceutical Collection (AID 1347407);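 further: luminescence of HiBiT knocked into endogenous HLA-B as interferon-induced MHC class I level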
# In short: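 A qHTS format is used: 8-point, 1:5 compound series with 46 uM top final concentration, applied alongside 4 ng/ml IFN-beta to HLA-B*08:01-HiBiT knock-in myoblasts. Luminescence is measured after 24 h treatment.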
# [2] = target: Protein phosphatase 1D (Homo sapiens) (UniProt O15297); assay: RapidFire Mass Spectrometry qHTS Assay for Modulators of WT P53-Induced Phosphatase 1 (WIP1) (AID 1347424); further: potency means the concentration at half of the fitted maximal effect
# In short: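 RapidFire MS readout of dephosphorylated VEPPL-S-QETFS product, with 1 uM isotope-labelled peptide standard. Reaction: 10 nM WIP1, 2 uM phosphopeptide substrate, 5 min, room temperature, after 1 h compound preincubation; stopped with 0.5% formic acid.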
# [3] = Primary qHTS for inhibitors of La Crosse Virus (LACV) - induced cell death in SH-SY5Y cells (AID 1508616);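 further: top concentration of the series differs between compounds; higher means more rescue of cells from virus-induced death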
# In short: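 Rescue of virus-induced death was read as ATPLite luminescence after 6 days at 37C, scaled between DMSO wells with LACV and without virus. Cells were SH-SY5Y, 6000/well, infected at 0.01 MOI after compound addition.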
# [4] = target: Calcium and integrin-binding protein 1 (Homo sapiens) (UniProt Q99828); assay: Primary qHTS for Identification of Calcium Integrin Binding Protein 1 (CIB1) Competitor (AID 1508620);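 further: GST tagged CIB1 binding a fluorescein labelled alphaIIb integrin peptide tracer; top concentration of the series differs between compounds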
# In short: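 Fluorescence polarization competition: GST-tagged CIB1 (1 uM final) preincubated with compound 15 min at room temperature, then FITC-labelled alphaIIb peptide (100 nM final) added. After 15 min at room temperature, polarization read at Ex 480/Em 540.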
# [5] = Primary qHTS for inhibitors of SARS-S pseudo-typed particle cell entry (AID 1479145; calls by dose curve; further: nearly all actives have a fitted effect of over 45% in size)
# [6] = Primary qHTS for Huh7 cytotoxicity: counterscreen for inhibitors of MERS-S pseudotyped particle cell entry (AID 1479147; calls by dose curve)
# [7] = Primary qHTS for inhibitors of MERS-S pseudo-typed particle cell entry (AID 1479149; calls by dose curve; further: nearly all actives have a fitted effect of over 60% in size)
# [8] = Primary qHTS for Vero E6 cytotoxicity: counterscreen for inhibitors of SARS-S pseudo-typed particle cell entry (AID 1479150; calls by dose curve)
# [9] = target: Protein phosphatase 1D (Homo sapiens) (UniProt O15297); assay: Rhodamine-PBP qHTS Assay for Modulators of WT P53-Induced Phosphatase 1 (WIP1) (AID 1347425)
# In short: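 Steps: enzyme with Rh-PBP sensor and compounds, room-temperature incubation of 1 hr, baseline read, addition of VEPPL-pS-QETFS (10 uM final), kinetic fluorescence reads at 525/598 nm. Activity equals final minus baseline signal.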
# [10] = target: Calcium and integrin-binding protein 1 (Homo sapiens) (UniProt Q99828); assay: Confirmatory qHTS for Identification of Calcium Integrin Binding Protein 1 (CIB1) Competitor (AID 1508617); further: nearly all actives have a fitted effect of over 65% in size
# In short: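 Binding competition between test compounds and fluorescent alphaIIb peptide for 1 uM CIB1-GST is monitored by FP at 480/540 nm. Final compound range is up to 114 uM; unlabeled peptide serves as reference competitor.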
# [11] = Counterscreen qHTS for small molecule stabilizers of the endoplasmic reticulum resident proteome: GLuc-NoTag assay (AID 1508627); further: series mostly up to about 76 µM
# In short: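 Counterscreen line: SH-SY5Y-GLuc-NoTag. Seed, 5 h; compound, 19 h; thapsigargin 100 nM, 4 h; 37C/5% CO2. Readout: secreted GLuc luminescence, coelenterazine 0.07x final, no lysis.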
# [12] = Confirmatory qHTS for small molecule stabilizers of the endoplasmic reticulum resident proteome: Secreted ER Calcium Modulated Protein (SERCaMP) assay (AID 1508628); further: series mostly up to about 76 µM; nearly all actives have a fitted effect of over 40% in size
# In short: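 Reporter secretion upon ER calcium depletion (100 nM thapsigargin, 4 h, 37C) is measured as medium luminescence with coelenterazine, after 16 h compound pretreatment of SH-SY5Y-GLuc-SERCaMP cells; primary at three concentrations up to 38.3 uM, follow-up at 11 (up to 76.6 uM).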
# Calcium and integrin-binding protein 1 (Homo sapiens), sequence (Q99828 whole entry, looked up): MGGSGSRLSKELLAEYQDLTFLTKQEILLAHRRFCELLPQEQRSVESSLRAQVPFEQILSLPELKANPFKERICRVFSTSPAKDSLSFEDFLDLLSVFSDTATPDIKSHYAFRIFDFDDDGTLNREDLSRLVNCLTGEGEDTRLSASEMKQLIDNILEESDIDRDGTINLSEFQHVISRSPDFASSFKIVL
# Protein phosphatase 1D (Homo sapiens), sequence (O15297 whole entry, looked up): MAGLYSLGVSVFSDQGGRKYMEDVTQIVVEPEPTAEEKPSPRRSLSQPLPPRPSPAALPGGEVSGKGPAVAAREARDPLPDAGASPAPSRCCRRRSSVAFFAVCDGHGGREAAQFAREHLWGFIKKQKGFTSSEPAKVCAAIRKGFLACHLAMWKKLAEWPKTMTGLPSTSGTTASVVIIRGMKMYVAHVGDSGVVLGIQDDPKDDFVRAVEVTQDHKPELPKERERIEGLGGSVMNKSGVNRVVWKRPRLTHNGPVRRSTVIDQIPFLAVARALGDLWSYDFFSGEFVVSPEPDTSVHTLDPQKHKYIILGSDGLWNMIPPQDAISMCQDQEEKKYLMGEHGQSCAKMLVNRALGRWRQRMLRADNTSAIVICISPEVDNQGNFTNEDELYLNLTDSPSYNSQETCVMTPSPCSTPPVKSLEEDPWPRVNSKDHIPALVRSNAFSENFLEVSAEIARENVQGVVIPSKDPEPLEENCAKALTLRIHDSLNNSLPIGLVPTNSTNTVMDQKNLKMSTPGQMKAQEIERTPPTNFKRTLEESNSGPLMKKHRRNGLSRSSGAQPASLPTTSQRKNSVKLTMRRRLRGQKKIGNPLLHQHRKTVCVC
smiles,measurement,setting,value
CC(Cc1ccccc1)NCCn1cnc2c1c(=O)n(C)c(=O)n2C (stereo unspecified),Potency,[1],inactive
same,Potency,[2],inactive
same,outcome,[3],inactive
same,Potency,[4],inactive
COc1cc(OC)c(OC)cc1C=O,Potency,[1],inactive
same,Potency,[2],inactive
same,outcome,[3],inactive
same,Potency,[4],inactive
CC(C)(C)NCC(O)c1cc(Cl)c(N)c(C(F)(F)F)c1 (stereo unspecified),Potency,[1],inactive
same,Potency,[2],inactive
same,Potency,[5],inactive
same,Potency,[6],inactive
same,Potency,[7],inactive
same,Potency,[8],inactive
same,Potency,[4],inactive
CCC1(c2ccccc2)C(=O)N(COC)C(=O)N(COC)C1=O,Potency,[1],inactive
same,Potency,[2],inactive
same,Potency,[4],inactive
CC(C)(N)Cc1ccccc1Cl,Potency,[1],inactive
same,Potency,[2],inactive
same,outcome,[9],inactive
same,Potency,[4],inactive
CC(C)c1c(CN(C)C(C)Cc2ccccc2)n(C)n(-c2ccccc2)c1=O (stereo unspecified),Potency,[1],inactive
same,Potency,[2],inactive
same,Potency,[4],inactive
O=C1OC(c2ccc(O)c(S(=O)(=O)O)c2)(c2ccc(O)c(S(=O)(=O)O)c2)c2c(Br)c(Br)c(Br)c(Br)c21,Potency,[1],inactive
same,Potency,[2],10 µM (active)
same,Potency,[5],inactive
same,Potency,[6],inactive
same,Potency,[7],inactive
same,Potency,[8],inactive
same,outcome,[3],inactive
same,Potency,[10],inactive
C=CCC1(C(C)CC)C(=O)NC(=O)NC1=O (stereo unspecified),Potency,[1],inactive
same,Potency,[2],inactive
same,Potency,[5],inactive
same,Potency,[6],inactive
same,Potency,[7],inactive
same,Potency,[8],inactive
same,outcome,[3],inactive
same,Potency,[4],inactive
NC(=O)CS(=O)C(c1ccccc1)c1ccccc1 (stereo unspecified),Potency,[1],inactive
same,Potency,[2],inactive
same,outcome,[3],inactive
same,Potency,[4],inactive
COc1c2c(cc3c1OCO3)CCN(C)C2,Potency,[1],inactive
same,Potency,[2],inactive
same,Potency,[5],inactive
same,Potency,[6],inactive
same,Potency,[7],inactive
same,Potency,[8],inactive
same,outcome,[3],inactive
same,Potency,[4],inactive
same,outcome,[11],inactive
same,Potency,[12],inactive
CCN[C@@H](C)Cc1cccc(C(F)(F)F)c1,Potency,[1],inactive
same,Potency,[2],inactive
same,outcome,[9],inactive
same,outcome,[3],inactive
same,Potency,[4],inactive
C#C[C@]1(O)CC[C@H]2[C@@H]3CCC4=CC(=O)CC[C@]4(C)[C@H]3CC[C@@]21C,Potency,[1],inactive
same,Potency,[2],inactive
same,outcome,[9],inactive
same,Potency,[4],inactive
O=c1[nH]c2ccccc2n1C1CCNCC1,Potency,[1],inactive
same,Potency,[2],inactive
same,outcome,[9],inactive
same,Potency,[4],inactive
CN1CC[C@]23c4c5ccc(O)c4O[C@H]2[C@@H](O)CC[C@H]3[C@H]1C5,Potency,[1],inactive
same,Potency,[2],inactive
same,Potency,[4],inactive
